Measurements from PubChem BioAssay (NCATS).
Records with an inconclusive call do not appear. Active and inactive are the calls of the source. Calls come from the whole dose curve; as a rule, active = well fitted curve in the direction sought with a large enough effect; inconclusive = small, poorly fitted or top-dose-only effect, or another doubt; inactive = no such curve, though single readings can be large; an effect the other way counts as inactive or inconclusive.

Key:
[1] = biological target: Cellular tumor antigen p53 (Homo sapiens) (UniProt P04637); test: Primary qHTS for small molecule compounds that upregulate eGFP-tagged delta133p53alpha (in N-terminal) cells. (AID 2060322); settings: NCI-H358 eGFP-delta133p53alpha fluorescence, 24 h; activation: active compounds read high;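 note: series mostly up to about 56 µM; 0% = DMSO vehicle and 100% = reference activator; nearly all actives have a fitted effect of over 75% in size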
In short: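 NCI-H358 cells pre-induced 24 h with 10 ng/ml doxycycline to express N-terminal eGFP-delta133p53alpha, then dosed 24 h at 37C without doxycycline; fixed, Hoechst-stained, GFP intensity by laser scanning cytometry, normalized to DMSO (0%) and 57.5 uM 5-azacytidine (100%).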

[2] = biological target: Aldehyde dehydrogenase, mitochondrial (Homo sapiens) (UniProt P05091); test: qHTS for Inhibitors of the Aldehyde Dehydrogenase Family (ALDH2) Primary screen (AID 2061308);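 note: plate controls were vehicle for no effect and reference inhibitor for full effect; nearly all actives have a fitted effect of over 55% in size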
[3] = biological target: Retinaldehyde dehydrogenase 3 (Homo sapiens) (UniProt P47895); test: qHTS for Inhibitors of the Aldehyde Dehydrogenase Family (ALDH1A3) Validation screen (AID 2061312); note: % is set by controls: 0 for no effect and ±100 for the full control effect; nearly all actives have a fitted effect of over 45% in size
[4] = biological target: Retinaldehyde dehydrogenase 3 (Homo sapiens) (UniProt P47895); test: qHTS for Inhibitors of the Aldehyde Dehydrogenase Family (ALDH1A3) Primary screen (AID 2061315);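 note: plate controls were DMSO vehicle for no effect and reference inhibitor for full effect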

Cellular tumor antigen p53 (Homo sapiens), sequence (P04637 whole entry, looked up): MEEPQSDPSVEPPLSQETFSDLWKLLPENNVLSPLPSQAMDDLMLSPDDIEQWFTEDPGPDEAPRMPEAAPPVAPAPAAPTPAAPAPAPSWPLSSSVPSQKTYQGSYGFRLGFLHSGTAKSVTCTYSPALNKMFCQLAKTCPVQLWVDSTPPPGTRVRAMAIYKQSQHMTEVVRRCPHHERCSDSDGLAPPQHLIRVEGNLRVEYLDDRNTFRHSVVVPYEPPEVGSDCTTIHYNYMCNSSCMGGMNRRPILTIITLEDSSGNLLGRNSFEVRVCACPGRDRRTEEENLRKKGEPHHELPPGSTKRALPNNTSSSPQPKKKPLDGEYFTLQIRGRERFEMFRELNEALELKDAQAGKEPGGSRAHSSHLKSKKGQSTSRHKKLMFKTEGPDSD

O=C(N[C@H](Cc1ccccc1)C(=O)O)c1sc2cc(F)ccc2c1Cl
inactive: activation [1] -9.55% | Potency [2] | Potency [3] | Potency [4]

COc1ccc(N2CCN(C(=O)c3cc4c(s3)-c3ccccc3S(=O)(=O)C4)CC2)cc1
inactive: activation [1] -13.8% | Potency [2] | Potency [3] | Potency [4]

CN(C)[C@@H]1CCc2[nH]c3ccc(NC(=O)c4ccc(F)cc4)cc3c2C1
inactive: activation [1] 0.477% | Potency [2] | Potency [3] | Potency [4]

N[C@@H](CC(=O)Nc1ccc(Oc2cc(F)c(F)cc2Br)cc1)C(=O)O
inactive: activation [1] -8.11% | Potency [2] | Potency [3] | Potency [4]
